Molecules are shown by their SMILES. Hit rate of the full screen: of about 310,000 compounds, about 14,000 (4.5%) showed an effect of 50% or more. Effects have a minus sign here. This excerpt belongs to a sample that is enriched for strong results.
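Note: peak tail current of the secondary pulse compared with the same well before compound.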

The assay deals with human ether-à-go-go-related gene (hERG) potassium channel (human, UniProt Q12809). The assay can be described thus: primary screen, population patch clamp on CHO cells stably expressing hERG; higher = less effect of the substance.
Chain of human ether-à-go-go-related gene (hERG) potassium channel (Q12809 whole entry, looked up): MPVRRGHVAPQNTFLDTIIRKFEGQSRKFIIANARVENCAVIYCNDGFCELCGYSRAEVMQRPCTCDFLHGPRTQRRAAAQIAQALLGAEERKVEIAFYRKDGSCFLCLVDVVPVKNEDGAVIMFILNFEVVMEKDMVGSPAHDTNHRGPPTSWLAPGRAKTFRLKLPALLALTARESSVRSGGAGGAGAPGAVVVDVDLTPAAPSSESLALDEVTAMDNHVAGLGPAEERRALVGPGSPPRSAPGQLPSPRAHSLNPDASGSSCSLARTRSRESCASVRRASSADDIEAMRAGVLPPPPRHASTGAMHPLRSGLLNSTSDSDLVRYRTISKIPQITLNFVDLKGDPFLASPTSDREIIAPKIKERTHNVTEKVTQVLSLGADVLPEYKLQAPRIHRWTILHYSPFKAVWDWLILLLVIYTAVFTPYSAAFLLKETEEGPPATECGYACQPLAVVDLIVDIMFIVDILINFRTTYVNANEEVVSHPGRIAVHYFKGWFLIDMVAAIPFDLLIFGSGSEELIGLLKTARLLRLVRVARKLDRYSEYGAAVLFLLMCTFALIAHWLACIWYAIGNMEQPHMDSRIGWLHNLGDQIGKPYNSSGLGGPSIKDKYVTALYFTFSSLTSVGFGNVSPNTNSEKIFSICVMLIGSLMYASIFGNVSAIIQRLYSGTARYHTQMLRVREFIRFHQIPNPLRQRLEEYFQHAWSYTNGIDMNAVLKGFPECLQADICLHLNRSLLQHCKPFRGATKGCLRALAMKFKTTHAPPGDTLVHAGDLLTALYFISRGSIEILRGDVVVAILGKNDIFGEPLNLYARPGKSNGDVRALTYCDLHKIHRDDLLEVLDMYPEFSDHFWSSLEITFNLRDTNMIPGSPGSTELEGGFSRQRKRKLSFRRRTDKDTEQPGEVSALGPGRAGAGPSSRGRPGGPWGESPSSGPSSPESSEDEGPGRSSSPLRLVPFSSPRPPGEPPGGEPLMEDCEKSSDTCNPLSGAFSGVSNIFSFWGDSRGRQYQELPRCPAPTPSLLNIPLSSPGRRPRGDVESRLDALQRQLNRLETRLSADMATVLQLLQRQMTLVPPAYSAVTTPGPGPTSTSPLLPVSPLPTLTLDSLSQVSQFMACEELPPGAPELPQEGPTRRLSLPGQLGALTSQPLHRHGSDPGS
Regarding `COc1ccc(Cn2nnnc2C(c2cc3cccc(C)c3[nH]c2=O)N2CCN(C)CC2)cc1` (stereo not shown), the “hERG current change (%, negative = inhibition) at 10uM” value is reported as 29.6%. With `Cc1cccc(C(=O)Nc2nnc(Cc3c[nH]c4ccccc34)s2)c1`, the “hERG current change (%, negative = inhibition) at 10uM” value is 12.7%. On to `COc1ccc(NC(=O)C23CC4CC(C2)CC(n2cnc(Br)n2)(C4)C3)cc1OC`, for which the “hERG current change (%, negative = inhibition) at 10uM” value is on record as -2.41%.

Turning to `O=C(NCC1CCN(Cc2cccc(Cl)c2)CC1)C1CCCN(c2ncnc3c2nc2n3CCCCC2)C1` (stereo not shown), the “hERG current change (%, negative = inhibition) at 10uM” value was determined as -44.5%. Turning to `Cc1cccc(N=CC=C2OC(C)(C)C(C)(C)O2)c1`, the “hERG current change (%, negative = inhibition) at 10uM” value came out at 3.43%. Under `COc1cccc(CNS(=O)(=O)c2cc3c(cc2C)NC(=O)CO3)c1` stands -25.4%. Regarding `CCOCCOC(=O)C1=C(C)NC(=O)NC1c1cc2c(cc1Br)OCO2` (stereo not shown), the “hERG current change (%, negative = inhibition) at 10uM” value is listed as -30.5%. Under `CN(C)S(=O)(=O)c1ccc(N2CCCC2)c(C(=O)NC(c2ccccc2)c2ccccc2)c1` stands 6.73%; under `O=C(OCn1nnc2ccccc2c1=O)c1ccc2c(=O)n3c(nc2c1)CCC3`, -7.06%; under `COc1ccc(S(=O)(=O)NCC2CCCN(Cc3ccc(C)o3)C2)cc1` (stereo not shown), -25.5%. For `NS(=O)(=O)c1ccc(CCNC(=O)c2ccc(-c3ccccc3)cc2)cc1` the value was 9.92%; for `COc1ccc(N(C(C)C(=O)N/N=C/c2cccnc2)S(C)(=O)=O)cc1` (stereo not shown), -3.44%.

Consider `COc1ccc(C(=O)N2CCN(C3CCN(Cc4ccccc4)CC3)CC2)cc1OC`, for which the “hERG current change (%, negative = inhibition) at 10uM” value is given as -42.8%. As to `CC(=O)c1sc2nc(-c3ccco3)ccc2c1N`, the “hERG current change (%, negative = inhibition) at 10uM” value is given as 0.505%.

Take `CC1CC(C)CN(C(=O)CSCC(=O)O)C1` (stereo not shown): the “hERG current change (%, negative = inhibition) at 10uM” value is given as 1.3%.

`CCCNC(=O)c1n[nH]c2c1CC(C(C)(C)CC)CC2` (stereo not shown): the “hERG current change (%, negative = inhibition) at 10uM” value is listed as 1.27%. `O=C(NCCN1CCOCC1)c1cc(-c2cccc(Cl)c2)on1`: the “hERG current change (%, negative = inhibition) at 10uM” value is -4.73%. For `CCOC(=O)NC(Nc1sc2c(c1C(=O)OC)CCN(C)C2)(C(F)(F)F)C(F)(F)F`, the “hERG current change (%, negative = inhibition) at 10uM” value is recorded as -13.2%.

For `CN1CCN(C(=O)CSc2ccc(C(F)(F)F)cc2[N+](=O)[O-])CC1`, the “hERG current change (%, negative = inhibition) at 10uM” value amounted to -10.2%.

Regarding `Cc1cccc(OCC(O)CN2CCN(c3ccccn3)CC2)c1C.Cl` (stereo not shown), the “hERG current change (%, negative = inhibition) at 10uM” value is -45.5%. Under `COc1ccc(OC)c(NC(=O)C23CC4CC(C2)CC(n2cnc(Br)n2)(C4)C3)c1` stands -41.2%. Under `CNc1ccccc1C(C)(C)c1cc(C)[nH]n1` stands 22.6%; under `O=C(NCC1CCCN(Cc2cccc(OCCO)c2)C1)c1ccc(F)cc1` (stereo not shown), -16.3%. Under `CCCN1C2CCCC1CC(NC(=O)c1ccccc1F)C2` (stereo not shown) stands -21.7%.

`CSc1ccccc1C(=O)C1CCCN(Cc2ccccn2)C1` (stereo not shown): the “hERG current change (%, negative = inhibition) at 10uM” value was -12.6%. For `O=P1(O)C=C(c2ccccc2)OC(c2ccccc2)=C1`, the “hERG current change (%, negative = inhibition) at 10uM” value is given as 23.9%.

For the compound `Cc1ccc(C(=O)NC(C)c2ccc(-n3ccnc3)cc2)cc1S(=O)(=O)N1CCOCC1` (stereo not shown), the “hERG current change (%, negative = inhibition) at 10uM” value is given as -65.1%. Under `Cc1ccc(N(CC2CO2)S(=O)(=O)c2ccccc2[N+](=O)[O-])cc1` (stereo not shown) stands 1.23%; under `O=C(C[n+]1ccn(CCCNP2(=O)C=C(c3ccccc3)OC(c3ccccc3)=C2)c1)c1cccs1.[Br-]`, -44.7%. For `CCN(CCn1cccn1)C(=O)c1cc(COc2ccc(F)cc2Cl)on1` the value was -15.4%; for `C=CCc1cccc(C2Nc3ccccc3C(=O)N2O)c1O` (stereo not shown), 7.52%; for `Cc1ccccc1OCC(=O)N/N=C/c1cccn1C`, 7.04%.

As to `CCOc1ccccc1N1CCN(Cc2cccc(OC)c2O)CC1`, the “hERG current change (%, negative = inhibition) at 10uM” value is -25.8%.

Regarding `CCC(C)Nc1nc(-c2cccc(OC)c2O)nc2ccccc12` (stereo not shown), the “hERG current change (%, negative = inhibition) at 10uM” value worked out at -5.73%. Under `Cc1ccc(S(=O)(=O)NNC(=O)C(=O)NNS(=O)(=O)c2ccc(C)cc2)cc1` stands -1.99%; under `COc1ccc(N2CCN(C3CCCN(C(=O)CSC)C3)CC2)cc1` (stereo not shown), 3.1%. For `CCOC(=O)C1(CCCc2ccccc2)CCN(CCCn2cccn2)CC1` the value was -79.1%; for `Cl.c1ccc(N2CCN(c3nc(NCc4ccco4)c4ccccc4n3)CC2)cc1`, -73.6%. Under `CN(C)CCCn1c(NC(=O)C2CCCCC2)nc2ccccc21` stands -27.3%; under `O=C(c1ccc(F)cc1)N1CCC(N2CCOCC2)CC1`, -5.45%; under `O=C(COC(=O)c1ccc(Cl)c(S(=O)(=O)NCc2ccccc2)c1)NCC1CCCO1` (stereo not shown), -53%. Regarding `COc1ccc(Cc2nnc(Nc3ccccc3)s2)cc1Br`, the “hERG current change (%, negative = inhibition) at 10uM” value was 13.9%. With `O=C(COC(=O)c1c[nH]c2ccccc12)Nc1ccc([N+](=O)[O-])cc1`, the “hERG current change (%, negative = inhibition) at 10uM” value is on record as -0.338%. Under `CN(C)c1cccc(NC2=CC(=[N+]3CCOCC3)CC(C)(C)C2)c1.[I-]` stands -65.6%; under `O=C(O)C(=O)O.O=[N+]([O-])c1cccc(CN2CCN(Cc3ccc(Cl)cc3)CC2)c1`, -70.8%. Under `O=C(Nc1c2c(nn1-c1ccccc1)CS(=O)C2)c1ccc(S(=O)(=O)N2CCOCC2)cc1` (stereo not shown) stands 17.4%.

The values are drawn from publication PMC4336329 (PLoS ONE, 2015).
